Source: PubChem BioAssay AID1159580 (chemical genetic matrix, 2015)
Several values for one entry are separate records, joined by “and”; a condition that tells them apart may be missing. Equal entries are not always repeated. The campaign covered roughly 5,500 compounds. About 2,000 (36%) were called active. Another 18% or so got no clear call; they are omitted. Cut-off read from the data, not from the text of the source: active = normalized growth mostly below about 0.91 (no sharp cut-off); inconclusive = no clear call, values can overlap the other calls; inactive = mostly above about 0.92. Some of the results follow.

Assay: chemical genetic growth profiling, strain panel (AID 1159580);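 note: tested at 20 µM; growth read once vehicle control cultures reached saturation at 30 °C; 1 = growth at the plate median or of vehicle wells; lower values mean less growth of the strain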
Conditions: growth OD

Measured: normalized growth

NCCCCC(=O)O
inactive: S. cerevisiae deletion strains, locus YKL009W, strain mrt4, active compounds read low 1.01 | S. cerevisiae deletion strains, locus YKL068W, active compounds read low 1 | S. cerevisiae deletion strains, locus YKL085W, strain MDH1 (second series), active compounds read low 1.04 | S. cerevisiae deletion strains, locus YKL085W, strain MDH1, active compounds read low 1.04 | S. cerevisiae deletion strains, locus YKL160W, strain elf1, active compounds read low 1.03 | S. cerevisiae deletion strains, locus YKL190W, strain CNB1, active compounds read low 1.02 | S. cerevisiae deletion strains, locus YKR001C, strain vps1, active compounds read low 0.996 | S. cerevisiae deletion strains, locus YKR026C, strain gcn3, active compounds read low 1.02 | S. cerevisiae deletion strains, locus YKR091W, strain srl3, active compounds read low 1.02 | S. cerevisiae deletion strains, locus YLL001W, strain dnm1, active compounds read low 1.01 | S. cerevisiae deletion strains, locus YLL026W, active compounds read low 1.01 | S. cerevisiae deletion strains, locus YLL041C, strain sdh2, active compounds read low 1.01 | S. cerevisiae deletion strains, locus YLR027C, strain aat2, active compounds read low 1.02 | S. cerevisiae deletion strains, locus YLR039C, strain RIC1, active compounds read low 1.06 | S. cerevisiae deletion strains, locus YLR058C, strain SHM2, active compounds read low 1.03 | S. cerevisiae deletion strains, locus YLR102C, strain apc9, active compounds read low 0.999 | S. cerevisiae deletion strains, locus YLR113W, strain HOG1, active compounds read low 1 | S. cerevisiae deletion strains, locus YLR221C, strain rsa3, active compounds read low 1 | S. cerevisiae deletion strains, locus YLR258W, strain gsy2, active compounds read low 1.02 | S. cerevisiae deletion strains, locus YLR262C, strain YPT6 (second series), active compounds read low 1.03 | S. cerevisiae deletion strains, locus YLR262C, strain YPT6, active compounds read low 1.09 | S. cerevisiae deletion strains, locus YLR268W, strain sec22, active compounds read low 1 | S. cerevisiae deletion strains, locus YLR320W, strain mms22, active compounds read low 1.03 | S. cerevisiae deletion strains, locus YLR330W, strain CHS5, active compounds read low 1.02 | S. cerevisiae deletion strains, locus YLR342W, strain FKS1 (second series), active compounds read low 1.01 | S. cerevisiae deletion strains, locus YLR342W, strain FKS1, active compounds read low 1.02 | S. cerevisiae deletion strains, locus YLR357W, strain rsc2, active compounds read low 1.04 | S. cerevisiae deletion strains, locus YLR370C, strain arc18, active compounds read low 1.02 | S. cerevisiae deletion strains, locus YLR371W, strain rom2, active compounds read low 0.995 | S. cerevisiae deletion strains, locus YLR384C, strain iki3, active compounds read low 1.03 | S. cerevisiae deletion strains, locus YLR418C, strain cdc73, active compounds read low 1.02 | S. cerevisiae deletion strains, locus YML016C, strain PPZ1, active compounds read low 1.03 | S. cerevisiae deletion strains, locus YML032C, strain rad52, active compounds read low 0.979 | S. cerevisiae deletion strains, locus YML120C, strain ndi1, active compounds read low 1.01 | S. cerevisiae deletion strains, locus YML124C, strain tub3, active compounds read low 0.987 | S. cerevisiae deletion strains, locus YMR058W, strain fet3, active compounds read low 1.02 | S. cerevisiae deletion strains, locus YMR078C, strain ctf18, active compounds read low 0.983 | S. cerevisiae deletion strains, locus YMR125W, strain sto1, active compounds read low 1 | S. cerevisiae deletion strains, locus YMR129W, active compounds read low 1.02 | S. cerevisiae deletion strains, locus YMR205C, strain PFK2, active compounds read low 1.03 | S. cerevisiae deletion strains, locus YMR223W, strain ubp8, active compounds read low 0.976 | S. cerevisiae deletion strains, locus YMR231W, strain pep5, active compounds read low 1.01 | S. cerevisiae deletion strains, locus YMR263W, strain SAP30, active compounds read low 1.03 | S. cerevisiae deletion strains, locus YMR307W, strain GAS1, active compounds read low 1.04 | S. cerevisiae deletion strains, locus YNL067W, strain RPL9B, active compounds read low 1.04 | S. cerevisiae deletion strains, locus YNL071W, strain lat1, active compounds read low 1.01 | S. cerevisiae deletion strains, locus YNL128W, strain TEP1, active compounds read low 1.02 and 1.01 | S. cerevisiae deletion strains, locus YNL153C, strain GIM3, active compounds read low 1.02 | S. cerevisiae deletion strains, locus YNL175C, strain NOP13, active compounds read low 1.03 | S. cerevisiae deletion strains, locus YNL183C, strain NPR1, active compounds read low 0.894 | S. cerevisiae deletion strains, locus YNL197C, strain WHI3, active compounds read low 1.01 | S. cerevisiae deletion strains, locus YNL209W, strain ssb2, active compounds read low 1.02 | S. cerevisiae deletion strains, locus YNL224C, strain SQS1, active compounds read low 1 | S. cerevisiae deletion strains, locus YNL233W, strain BNI4, active compounds read low 1.03 | S. cerevisiae deletion strains, locus YNL248C, strain rpa49, active compounds read low 1.01 | S. cerevisiae deletion strains, locus YNL250W, strain rad50, active compounds read low 1 | S. cerevisiae deletion strains, locus YNL271C, strain bni1, active compounds read low 0.99 | S. cerevisiae deletion strains, locus YNL298W, strain CLA4, active compounds read low 0.99 | S. cerevisiae deletion strains, locus YNL307C, strain MCK1, active compounds read low 0.987 | S. cerevisiae deletion strains, locus YNL322C, strain KRE1 (second series), active compounds read low 1.02 | S. cerevisiae deletion strains, locus YNL322C, strain KRE1, active compounds read low 1.02 | S. cerevisiae deletion strains, locus YNR049C, strain mso1, active compounds read low 1.01 | S. cerevisiae deletion strains, locus YNR052C, strain pop2, active compounds read low 0.993 | S. cerevisiae deletion strains, locus YOL006C, strain TOP1, active compounds read low 1.08 | S. cerevisiae deletion strains, locus YOL012C, strain htz1 0.929 | S. cerevisiae deletion strains, locus YOL147C, strain pex11, active compounds read low 0.99 | S. cerevisiae deletion strains, locus YOR001W, strain rrp6, active compounds read low 1.03 | S. cerevisiae deletion strains, locus YOR061W, strain CKA2, active compounds read low 1.02 | S. cerevisiae deletion strains, locus YOR069W, strain VPS5, active compounds read low 1.01 | S. cerevisiae deletion strains, locus YOR070C, strain gyp1, active compounds read low 1.02 | S. cerevisiae deletion strains, locus YOR080W, strain dia2, active compounds read low 1.02 | S. cerevisiae deletion strains, locus YOR083W, strain WHI5 (second series), active compounds read low 1.05 | S. cerevisiae deletion strains, locus YOR083W, strain WHI5, active compounds read low 1.02 | S. cerevisiae deletion strains, locus YOR106W, strain vam3, active compounds read low 1.02 | S. cerevisiae deletion strains, locus YOR136W, strain idh2, active compounds read low 0.982 | S. cerevisiae deletion strains, locus YOR144C, strain elg1, active compounds read low 0.999 | S. cerevisiae deletion strains, locus YOR184W, strain ser1, active compounds read low 0.984 | S. cerevisiae deletion strains, locus YOR231W, strain MKK1, active compounds read low 0.988 | S. cerevisiae deletion strains, locus YOR265W, strain rbl2, active compounds read low 1.02 | S. cerevisiae deletion strains, locus YOR270C, strain vph1, active compounds read low 1.05 | S. cerevisiae deletion strains, locus YOR290C, strain snf2, active compounds read low 1.01 | S. cerevisiae deletion strains, locus YOR316C, strain cot1, active compounds read low 0.992 | S. cerevisiae deletion strains, locus YPL051W, strain arl3, active compounds read low 1.01 | S. cerevisiae deletion strains, locus YPL055C, strain LGE1, active compounds read low 1.05 and 0.99 | S. cerevisiae deletion strains, locus YPL078C, strain atp4, active compounds read low 1.03 | S. cerevisiae deletion strains, locus YPL106C, strain sse1, active compounds read low 1.03 | S. cerevisiae deletion strains, locus YPL240C, strain hsp82, active compounds read low 1.01 | S. cerevisiae deletion strains, locus YPL241C, strain CIN2, active compounds read low 0.963 | S. cerevisiae deletion strains, locus YPL256C, strain CLN2, active compounds read low 0.965 | S. cerevisiae deletion strains, locus YPR119W, strain clb2, active compounds read low 0.989 | S. cerevisiae deletion strains, locus YPR141C, strain kar3, active compounds read low 0.98 | S. cerevisiae deletion strains, locus YPR163C, strain tif3, active compounds read low 0.982 | S. cerevisiae deletion strains, locus YPR167C, strain met16, active compounds read low 0.989 | S. cerevisiae deletion strains, strain wtn01, active compounds read low 1 | S. cerevisiae strains, strain wild type, active compounds read low 1.01
